In PubChem BioAssay (NCI):
About 83,000 compounds went through this panel and 20% of them were active in at least one assay; those are over-represented in the sample as a whole.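 Percent growth is the endpoint: 0 to 100 indicates growth inhibition (40 means 60% inhibition), 0 means no net growth, and negative values indicate cell death.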 A number with no mark means an inactive call. Calls of active or inactive are those of the source. Rule for the calls: active = growth percent below 10; inactive = the rest.

How the values were obtained:
Test in all cases: NCI-60 one-dose screen, 48 h (100 = growth as untreated, 0 = no growth, -100 = all killed)
Settings in all cases: 10 µM unless noted
HCT-15 colon = test system: HCT-15 colon
HT29 colon = test system: HT29 colon
SNB-75 CNS = test system: SNB-75 CNS
SNB-19 CNS = test system: SNB-19 CNS
U251 CNS = test system: U251 CNS
PC-3 prostate = test system: PC-3 prostate
SK-MEL-5 melanoma = test system: SK-MEL-5 melanoma
UACC-62 melanoma = test system: UACC-62 melanoma
LOX IMVI melanoma = test system: LOX IMVI melanoma
SK-MEL-28 melanoma = test system: SK-MEL-28 melanoma

SMILES	growth (HCT-15 colon)	growth (HT29 colon)	growth (SNB-75 CNS)	growth (SNB-19 CNS)	growth (U251 CNS)	growth (PC-3 prostate)	growth (SK-MEL-5 melanoma)	growth (UACC-62 melanoma)	growth (LOX IMVI melanoma)	growth (SK-MEL-28 melanoma)
Cc1ccccc1CCO	99.8%	76.4%	102%	108%	98.6%	97.6%	102%	108%	103%	99.9%
CCOC(=O)/C=C/c1ccc(C(=O)OCC)[nH]1	24.3%	15%	70.1%	87.7%	39.9%	83.5%	8.89% (active)	51%	52.7%	83.8%
ClC1=C2NC=NC2n2c(nnc2-c2ccc(Cl)cc2)N1 (stereo not given)	96.4%	91.5%	107%	92.7%	89.6%	89.9%	96.9%	92.1%	108%	102%
N#Cc1c2c(nc3n[nH]c(N)c13)CCCC2	105%	104%	85.6%	112%	99.3%	109%	118%	101%	102%	122%
CN(C)c1ccc(C2Nc3ccccc3-n3cccc32)cc1 (stereo not given)	89.7%	99.9%	107%	94.7%	95.6%	66.4%	93.2%	79%	103%	107%
C[C@]12C[C@@H](c3ccoc3)OC(=O)[C@@H]1CC[C@]1(C)[C@@H]2CC[C@@H](O)[C@]1(C)O	85.4%	68.3%	62.3%	76.5%	66.5%	60.5%	76.2%	76.1%	70.5%	94.1%
COc1cc(-c2cc(-c3nc4ccc(Cl)cc4[nH]3)[nH]n2)cc(OC)c1OC	51.9%	71.7%	68.4%	85%	69.7%	26.1%	-5.65% (active)	37.1%	34%	60.1%
CCn1cc2c(cc1=O)-c1nc3ccccc3c3ccnc(c13)C2=O	50.2%	57.3%	46.9%	37.4%	44.6%	63.5%	42.8%	37.9%	57%	72.4%
N=c1c2ccccc2nc2n1CCCCC2	110%	110%	99.7%	103%	101%	116%	100%	106%	106%	103%
CC/C=C\C[C@H](O)C/C=C1/C(=O)C=C[C@@H]1C/C=C\CCCC(=O)NC	-28.4% (active)	0.814% (active)	62.5%	22.5%	-8.98% (active)	13.6%	-94.5% (active)	-45.3% (active)	-72.2% (active)	-17.1% (active)
O=c1[nH]c(-c2ccccn2)nc2sc3c(c12)CCCCC3	34.3%	36.9%	80.9%	46.1%	17.1%	44.2%	44.5%	20.2%	8.61% (active)	45.2%
COc1ccc(-c2cc(/C=C3\C(=O)Nc4ccc(Cl)cc43)[nH]n2)cc1	36.1%	11.5%	49.8%	71.1%	34.2%	67.1%	37.9%	40.6%	35.2%	61.7%
CCCCCCCCCCCCCCCCCCSC1=CC(=O)C(OC)=C(OC)C1=O	98.7%	107%	95.1%	91.9%	76.4%	52%	86.3%	77%	45.9%	97.3%
Nc1nc2c(c3ncccc13)C(c1cccc(Br)c1)Cc1ncccc1-2 (stereo not given)	17.6%	0.652% (active)	30.1%	31.6%	11.3%	25.6%	31.8%	27.4%	38.9%	55.1%
O=C1c2c[n+](Cc3ccccc3)ccc2-c2nc3ccccc3c3ccnc1c23	18.6%	-25% (active)	-80.7% (active)	-72.2% (active)	-77% (active)	-7.15% (active)	-93.9% (active)	-58.5% (active)	-37.1% (active)	-34.3% (active)
COC(=O)[C@@H]1CC[C@]2(C)[C@H](CC[C@@H]3O[C@@]32C)[C@@]1(C)CC(=O)c1ccoc1	103%	93.2%	114%	91.1%	91.8%	86%	97.4%	89.5%	98.6%	104%
COc1cnc2c(c1)C(=O)c1c-2n(CCCBr)c(=O)c2cc([N+](=O)[O-])ccc12	20.7%	0.984% (active)	13.5%	22.3%	-22.4% (active)	4.1% (active)	-82.6% (active)	-62.3% (active)	-54.2% (active)	16.3%
COc1ccc2nc3cc(Cl)ccc3c(N3CCN(c4nccc(Nc5ccc(Cl)cc5)n4)CC3)c2c1	56.5%	69.7%	51.4%	92%	62.1%	40.3%	86.7%	81.6%	61.9%	81.8%
Cc1[nH]n(-c2ccccc2)c2nc3nncc3c(-c3ccc(Cl)cc3)c12	94.1%	79.7%	104%	100%	99.2%	73.1%	104%	91.5%	89%	104%
CC(C)(C)c1nn(-c2ccccc2)c2c1CC1(CN2Cc2ccc3c(c2)OCO3)C(=O)c2ccccc2C1=O	105%	103%	120%	111%	105%	91.8%	99.2%	92.3%	103%	116%
O=C(COCc1c(-c2ccccc2)no[n+]1[O-])Nc1ccc(C(=O)/C=C/c2ccc3c(c2)OCO3)cc1	104%	132%	120%	97.3%	107%	76.3%	94.4%	97.5%	68.3%	112%
COc1cc(NCCCCN=C(N)N)c2ncccc2c1	99.9%	79.6%	48.6%	81.2%	48.7%	79.1%	89.2%	87.9%	101%	98.9%
COc1cc(OC)c(/C=C/S(=O)(=O)Cc2cnc(OC)c(N)c2)c(OC)c1	9.83% (active)	0.841% (active)	42.1%	31.3%	10.5%	27.8%	-24.8% (active)	40.1%	8.96% (active)	56.2%
Cn1cc(-c2ccc(-c3cn(C)c4ncccc34)[nH]2)c2cccnc21	50.4%	97.6%	59.7%	76%	-44.1% (active)	-29.9% (active)	9.47% (active)	-4.05% (active)	21.8%	84.8%
O=C(/C=C/c1ccc(Cl)cc1)/C=C/c1cc2ccccc2[nH]c1=O	69%	-0.317% (active)	68.8%	83.4%	11.7%	48.8%	75.2%	52.9%	-44.5% (active)	76.1%
CC/C(=C(\c1ccc(O)cc1)c1ccc(OCCN(C)CCN(C)C(=O)CCCCC(=O)c2c(C)[nH]c(/C=C3\N=C(c4ccc[nH]4)C=C3OC)c2C)cc1)c1ccccc1	60%	29.3%	105%	114%	72%	61.2%	77.8%	95.4%	44.9%	89.7%
CCN(CC)CCC(=O)Nc1ccc(Cn2nnc3c2C(=O)c2nnn(Cc4ccc(NC(=O)CCN(CC)CC)cc4)c2C3=O)cc1	95.3%	-51% (active)	-92.8% (active)	-83.4% (active)	-85.1% (active)	-1.02% (active)	-96.8% (active)	-79.6% (active)	-12.6% (active)	-60.9% (active)
